From PubChem BioAssay (EPA / NIEHS)
A structure can be active in one record and inactive in another. Active and inactive are the calls of the source. How the source made its calls: active means hit-call score of the fitted dose curve at least 0.9, where 1 is the maximum; inactive means score below 0.9.

Experiments:
[1] = target: Bile acid receptor (Homo sapiens) (UniProt Q96RI1); test: ATG_IR1_CIS: Attagene CIS-FACTORIAL HepG2 Assay for human Nuclear Receptor Subfamily 1 Group H Member 4 (NR1H4), IR1 submotif (AID 2282946); conditions: IR1 reporter transcription, actives raise or lower the signal
In short: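 HepG2 cells transiently transfected with multiple cis-promoter-driven reporter units to measure endogenous transcription factor activity; 24 h exposure. Reporter mRNA read by RT-PCR, FAM labelling, HpaI digestion and capillary electrophoresis. Bidirectional fit versus DMSO.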

[2] = ATG_GRE_CIS: Attagene CIS-FACTORIAL HepG2 Assay for human Glucocorticoid Response Elements (GRE) (AID 2282947); conditions: HepG2 GRE cis-reporter, Attagene multiplex mRNA; actives raise or lower the signal
In short: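 Transiently transfected HepG2 cells carrying GRE cis-reporter units (endogenous TF activity) dosed 24 h; reporter mRNA quantified by RT-PCR, 6-FAM labelling, HpaI digestion and capillary electrophoresis. Bidirectional fit versus DMSO baseline.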

[3] = ATG_ISRE_CIS: Attagene CIS-FACTORIAL HepG2 Assay for human Interferon Regulatory Factor 1 (IRF1) binding to an Interferon-Stimulated Response Element (ISRE) (AID 2282948); conditions: HepG2 ISRE cis-reporter (Attagene), mRNA transcription readout; actives raise or lower the signal
In short: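 Cell-based cis-reporter assay; HepG2; 24 h exposure; reporter mRNA by RT-PCR plus capillary electrophoresis fluorescence; activity in either direction scored relative to DMSO.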

[4] = ATG_M_32_CIS: Attagene CIS-FACTORIAL HepG2 Assay for M32 Transcription Factor (Internal Marker) (AID 2282949); conditions: HepG2 Attagene cis-factorial M32 reporter, mRNA; actives raise or lower the signal;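 further: background control marker of the multiplexed CIS panel rather than a real target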
In short: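 HepG2 cells transiently transfected with multiplexed cis-regulated reporter units, dosed 24 h. Reporter mRNA quantified by RT-PCR, 6-FAM labelling, HpaI digestion and capillary electrophoresis; bidirectional fit vs DMSO.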

[5] = ATG_M_06_CIS: Attagene CIS-FACTORIAL HepG2 Assay for M06 Transcription Factor (Internal Marker) (AID 2282950); conditions: HepG2 Attagene CIS-FACTORIAL M06 internal marker reporter; actives raise or lower the signal
In short: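 Fluorescence-labelled RT-PCR products from cis-promoter reporter units, cut with HpaI and resolved by capillary electrophoresis, give the signal. Cells are human HepG2, dosed for 24 h. Serves as background control, fitted relative to DMSO.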

[6] = target: Hypoxia-inducible factor 1-alpha (Homo sapiens) (UniProt Q16665); test: ATG_HIF1a_CIS: Attagene CIS-FACTORIAL HepG2 Assay for human Hypoxia Inducible Factor 1 (HIF1A) (AID 2282951); conditions: HepG2 Attagene cis-factorial HIF1a reporter transcription; actives raise or lower the signal
In short: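 In this multiplexed cell assay, HepG2 cells bearing transfected cis reporters are dosed for 24 h and reporter mRNA is read by RT-PCR plus capillary electrophoresis; signal increases and decreases are both scored against DMSO.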

[7] = target: Hepatocyte nuclear factor 6 (Homo sapiens) (UniProt Q9UBC0); test: ATG_HNF6_CIS: Attagene CIS-FACTORIAL HepG2 Assay for human Hepatocyte Nuclear Factor 6 (HNF6) (AID 2282952); conditions: HepG2 Attagene cis-factorial HNF6 reporter transcription; actives raise or lower the signal
In short: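 Cells are HepG2 carrying transiently transfected cis-promoter reporter units. Treatment lasts 24 h, after which reporter transcripts are reverse-transcribed, amplified, FAM-labelled and sized by capillary electrophoresis. DMSO serves as baseline.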

[8] = target: Heat shock factor protein 1 (Homo sapiens) (UniProt Q00613); test: ATG_HSE_CIS: Attagene CIS-FACTORIAL HepG2 Assay for human Heat Shock Transcription Factor 1 (HSE) (AID 2282953); conditions: HepG2 HSE cis-reporter, Attagene RNA transcription; actives raise or lower the signal
In short: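 After a 24 h incubation with test chemical, transfected HepG2 cells were harvested for RNA; reporter transcripts were measured by RT-PCR and capillary electrophoresis. Values reflect gain or loss of signal relative to DMSO.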

[9] = ATG_MRE_CIS: Attagene CIS-FACTORIAL HepG2 Assay for human Metal Responsive Element (MRE) (AID 2282954); conditions: HepG2 MRE cis-reporter transcription, Attagene multiplex; actives raise or lower the signal
In short: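 HepG2 cells transiently transfected with cis-element-driven reporter units; mRNA measured 24 h after dosing. Reporter transcripts quantified by RT-PCR, FAM labelling, HpaI digestion and capillary electrophoresis; bidirectional fit versus DMSO.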

[10] = target: Paired box protein Pax-6 (Homo sapiens) (UniProt P26367); test: ATG_Pax6_CIS: Attagene CIS-FACTORIAL HepG2 Assay for human Paired Box 6 (PAX6) (AID 2282956); conditions: HepG2 CIS-FACTORIAL PAX6 reporter transcription, RNA readout; actives raise or lower the signal
In short: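 Multiplexed cis-reporter HepG2 system; 24 h treatment; reporter mRNA read by RT-PCR/CE fluorescence; bidirectional fit vs DMSO.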

[11] = ATG_PXRE_CIS: Attagene CIS-FACTORIAL HepG2 Assay for human Pregnane X Receptor Element (PXRE) (AID 2282957); conditions: HepG2 Attagene CIS-FACTORIAL PXRE reporter, mRNA; actives raise or lower the signal
In short: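 Multiplexed cis-reporter assay in transiently transfected human HepG2 cells; 24 h chemical exposure. Reporter transcripts quantified by RT-PCR with fluorescent labeling and capillary electrophoresis.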

[12] = ATG_PPRE_CIS: Attagene CIS-FACTORIAL HepG2 Assay for human Peroxisome Proliferator-activated Response Element (PPRE) (AID 2282958); conditions: HepG2 PPRE cis-element reporter, Attagene transcription factor profiling; actives raise or lower the signal
In short: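 Multiplexed reporter transcription units under cis-regulatory promoters were transfected into HepG2 cells to capture endogenous factor activity. A 24 h incubation preceded RNA isolation and fluorescent RT-PCR fragment analysis.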

[13] = ATG_RORE_CIS: Attagene CIS-FACTORIAL HepG2 Assay for human RAR-related Orphan Receptor Element (RORE) (AID 2282959); conditions: HepG2 Attagene cis-factorial RORE reporter, mRNA; actives raise or lower the signal
In short: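 Fluorescence intensity of reporter-specific cDNA fragments, separated by capillary electrophoresis, gives the signal. Source: HepG2 liver cells transiently transfected with cis-element reporters and exposed 24 h; DMSO-normalized bidirectional fit.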

[14] = ATG_Sox_CIS: Attagene CIS-FACTORIAL HepG2 Assay for human SRY-box transcription factor (SOX) (AID 2282960); conditions: HepG2 Attagene cis-factorial SOX reporter, mRNA; actives raise or lower the signal
In short: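 After 24 h of chemical treatment, transfected HepG2 reporter cells are lysed for total RNA. Transcript levels come from RT-PCR with labelled primer extension and capillary electrophoresis, analysed bidirectionally versus DMSO.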

[15] = target: Transcription factor Sp1 (Homo sapiens) (UniProt P08047); test: ATG_Sp1_CIS: Attagene CIS-FACTORIAL HepG2 Assay for human Specificity Protein 1 (Sp1) (AID 2282961); conditions: HepG2 Sp1 cis-reporter transcription, actives raise or lower the signal
In short: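 Sp1-driven reporter mRNA, read as capillary electrophoresis fluorescence after RT-PCR, in transiently transfected HepG2 cells dosed for 24 h; signal change in either direction relative to DMSO.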

[16] = ATG_SREBP_CIS: Attagene CIS-FACTORIAL HepG2 Assay for human Sterol Regulatory Element Binding (SREBP) (AID 2282962); conditions: HepG2 Attagene cis-factorial SREBP reporter, mRNA; actives raise or lower the signal
In short: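 mRNA induction of transfected cis-promoter reporters in HepG2 cells, 24 h post-dose. Detection: RT-PCR with 6-FAM-labelled products, HpaI digest, capillary electrophoresis. DMSO served as negative control and baseline.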

[17] = target: Signal transducer and activator of transcription 3 (Homo sapiens) (UniProt P40763); test: ATG_STAT3_CIS: Attagene CIS-FACTORIAL HepG2 Assay for human Signal Transducer and Activator of Transcription 3 (STAT3) (AID 2282963); conditions: HepG2, Attagene cis-factorial STAT3 reporter transcription; actives raise or lower the signal
In short: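 HepG2 cells transiently transfected with multiple cis-element-driven reporter units report endogenous transcription factor activity. After 24 h compound exposure, reporter mRNA is measured by RT-PCR, 6-FAM labelling, HpaI digestion and capillary electrophoresis. Fitted bidirectionally versus DMSO.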

[18] = ATG_TA_CIS: Attagene CIS-FACTORIAL HepG2 Assay for human TA Basal Promoter (AID 2282964); conditions: HepG2 Attagene CIS-factorial TA basal promoter reporter; actives raise or lower the signal
In short: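 Multiplexed mRNA reporter assay, HepG2, 24 h. Reporter cDNA amplified, 6-FAM primer-extended, HpaI-cut, CE-sized; DMSO = negative control and baseline.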

[19] = ATG_PBREM_CIS: Attagene CIS-FACTORIAL HepG2 Assay for human Phenobarbital-responsive Enhancer Module (PBREM) (AID 2282955); conditions: HepG2 PBREM cis-reporter, Attagene multiplexed transcription; actives raise or lower the signal
In short: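 After a 24 h incubation with test chemical, transfected HepG2 cells yield total RNA; reporter-specific RT-PCR products are fluorescently labelled, HpaI-digested and resolved by capillary electrophoresis against ROX size standards.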

Measured: AC50

Transcription factor Sp1 (Homo sapiens), sequence (P08047 whole entry, looked up): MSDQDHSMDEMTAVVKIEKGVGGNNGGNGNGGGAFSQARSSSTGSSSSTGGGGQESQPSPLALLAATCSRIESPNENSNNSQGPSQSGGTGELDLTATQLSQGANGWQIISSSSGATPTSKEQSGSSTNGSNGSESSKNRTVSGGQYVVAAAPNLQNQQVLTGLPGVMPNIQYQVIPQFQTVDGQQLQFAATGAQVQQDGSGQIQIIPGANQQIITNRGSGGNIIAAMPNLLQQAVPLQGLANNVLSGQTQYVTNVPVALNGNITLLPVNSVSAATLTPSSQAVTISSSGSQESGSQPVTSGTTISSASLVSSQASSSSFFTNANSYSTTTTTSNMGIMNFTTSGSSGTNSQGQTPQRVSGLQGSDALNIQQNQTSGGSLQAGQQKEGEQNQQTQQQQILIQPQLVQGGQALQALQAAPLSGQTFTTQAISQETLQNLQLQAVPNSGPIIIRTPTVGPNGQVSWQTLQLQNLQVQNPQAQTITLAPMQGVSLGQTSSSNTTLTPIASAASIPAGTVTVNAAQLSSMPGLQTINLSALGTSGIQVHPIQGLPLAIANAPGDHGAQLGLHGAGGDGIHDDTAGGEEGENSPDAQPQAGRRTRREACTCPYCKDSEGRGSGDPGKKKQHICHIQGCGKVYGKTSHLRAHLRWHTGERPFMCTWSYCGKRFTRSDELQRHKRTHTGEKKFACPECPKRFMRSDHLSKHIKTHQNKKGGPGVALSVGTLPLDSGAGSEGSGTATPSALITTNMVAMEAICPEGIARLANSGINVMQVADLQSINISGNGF
Signal transducer and activator of transcription 3 (Homo sapiens), sequence (P40763 whole entry, looked up): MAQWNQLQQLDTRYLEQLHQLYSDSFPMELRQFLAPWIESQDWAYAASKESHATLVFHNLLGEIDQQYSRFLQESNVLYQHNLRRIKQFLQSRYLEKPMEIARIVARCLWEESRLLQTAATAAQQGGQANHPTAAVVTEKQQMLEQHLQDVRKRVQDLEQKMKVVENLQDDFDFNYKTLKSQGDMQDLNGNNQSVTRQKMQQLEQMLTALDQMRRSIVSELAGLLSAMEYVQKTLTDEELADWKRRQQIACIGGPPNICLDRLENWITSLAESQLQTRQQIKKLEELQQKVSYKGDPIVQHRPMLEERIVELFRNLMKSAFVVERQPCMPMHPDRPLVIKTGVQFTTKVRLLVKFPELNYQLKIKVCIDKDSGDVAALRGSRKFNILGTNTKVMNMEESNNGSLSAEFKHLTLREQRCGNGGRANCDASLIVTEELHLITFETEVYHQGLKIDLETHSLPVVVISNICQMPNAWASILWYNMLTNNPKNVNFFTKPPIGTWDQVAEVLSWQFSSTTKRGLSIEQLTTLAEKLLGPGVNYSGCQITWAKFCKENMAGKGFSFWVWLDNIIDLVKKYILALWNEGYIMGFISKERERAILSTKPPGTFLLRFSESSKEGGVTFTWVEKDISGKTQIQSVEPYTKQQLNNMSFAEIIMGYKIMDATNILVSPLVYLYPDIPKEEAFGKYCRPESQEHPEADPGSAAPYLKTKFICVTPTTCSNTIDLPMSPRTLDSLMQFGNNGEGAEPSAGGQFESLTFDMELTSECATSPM
Paired box protein Pax-6 (Homo sapiens), sequence (P26367 whole entry, looked up): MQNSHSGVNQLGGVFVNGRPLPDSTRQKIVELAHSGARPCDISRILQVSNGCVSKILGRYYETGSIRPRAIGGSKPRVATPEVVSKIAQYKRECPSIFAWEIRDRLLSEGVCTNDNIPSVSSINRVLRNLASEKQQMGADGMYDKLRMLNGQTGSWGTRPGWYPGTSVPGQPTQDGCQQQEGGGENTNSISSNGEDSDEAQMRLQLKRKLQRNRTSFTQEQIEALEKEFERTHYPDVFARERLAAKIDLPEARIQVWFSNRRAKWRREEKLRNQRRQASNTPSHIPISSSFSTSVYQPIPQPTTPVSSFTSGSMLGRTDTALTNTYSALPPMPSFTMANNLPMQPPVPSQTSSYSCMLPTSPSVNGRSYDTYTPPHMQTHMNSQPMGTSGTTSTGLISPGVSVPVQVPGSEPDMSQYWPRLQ
Heat shock factor protein 1 (Homo sapiens), sequence (Q00613 whole entry, looked up): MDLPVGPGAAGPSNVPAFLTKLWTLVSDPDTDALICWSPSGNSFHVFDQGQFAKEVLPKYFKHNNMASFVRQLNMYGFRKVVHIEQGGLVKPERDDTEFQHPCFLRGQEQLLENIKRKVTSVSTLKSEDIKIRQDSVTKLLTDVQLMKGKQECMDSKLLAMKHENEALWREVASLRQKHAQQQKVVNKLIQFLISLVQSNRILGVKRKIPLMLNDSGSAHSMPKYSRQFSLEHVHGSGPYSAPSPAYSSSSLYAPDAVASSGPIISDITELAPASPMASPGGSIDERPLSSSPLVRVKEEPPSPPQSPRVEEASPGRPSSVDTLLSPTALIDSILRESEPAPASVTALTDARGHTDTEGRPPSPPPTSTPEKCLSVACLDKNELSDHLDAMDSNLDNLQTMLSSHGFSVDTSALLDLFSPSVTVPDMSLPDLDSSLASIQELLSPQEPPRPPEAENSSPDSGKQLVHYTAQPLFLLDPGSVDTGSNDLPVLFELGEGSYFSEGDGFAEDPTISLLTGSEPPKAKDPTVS
Bile acid receptor (Homo sapiens), sequence (Q96RI1 whole entry, looked up): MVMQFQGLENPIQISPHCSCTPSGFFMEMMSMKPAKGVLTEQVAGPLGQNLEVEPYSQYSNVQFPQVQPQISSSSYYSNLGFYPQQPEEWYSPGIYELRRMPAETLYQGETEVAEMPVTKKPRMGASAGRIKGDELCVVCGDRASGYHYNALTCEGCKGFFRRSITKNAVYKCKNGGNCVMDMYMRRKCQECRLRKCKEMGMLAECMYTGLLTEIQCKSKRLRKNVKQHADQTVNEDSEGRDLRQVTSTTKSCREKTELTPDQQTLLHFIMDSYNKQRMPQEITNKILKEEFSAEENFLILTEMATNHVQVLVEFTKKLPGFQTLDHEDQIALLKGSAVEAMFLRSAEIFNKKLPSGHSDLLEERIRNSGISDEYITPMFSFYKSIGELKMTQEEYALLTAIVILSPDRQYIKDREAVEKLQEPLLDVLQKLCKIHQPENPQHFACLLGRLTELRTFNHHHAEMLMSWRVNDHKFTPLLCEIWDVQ
Hypoxia-inducible factor 1-alpha (Homo sapiens), sequence (Q16665 whole entry, looked up): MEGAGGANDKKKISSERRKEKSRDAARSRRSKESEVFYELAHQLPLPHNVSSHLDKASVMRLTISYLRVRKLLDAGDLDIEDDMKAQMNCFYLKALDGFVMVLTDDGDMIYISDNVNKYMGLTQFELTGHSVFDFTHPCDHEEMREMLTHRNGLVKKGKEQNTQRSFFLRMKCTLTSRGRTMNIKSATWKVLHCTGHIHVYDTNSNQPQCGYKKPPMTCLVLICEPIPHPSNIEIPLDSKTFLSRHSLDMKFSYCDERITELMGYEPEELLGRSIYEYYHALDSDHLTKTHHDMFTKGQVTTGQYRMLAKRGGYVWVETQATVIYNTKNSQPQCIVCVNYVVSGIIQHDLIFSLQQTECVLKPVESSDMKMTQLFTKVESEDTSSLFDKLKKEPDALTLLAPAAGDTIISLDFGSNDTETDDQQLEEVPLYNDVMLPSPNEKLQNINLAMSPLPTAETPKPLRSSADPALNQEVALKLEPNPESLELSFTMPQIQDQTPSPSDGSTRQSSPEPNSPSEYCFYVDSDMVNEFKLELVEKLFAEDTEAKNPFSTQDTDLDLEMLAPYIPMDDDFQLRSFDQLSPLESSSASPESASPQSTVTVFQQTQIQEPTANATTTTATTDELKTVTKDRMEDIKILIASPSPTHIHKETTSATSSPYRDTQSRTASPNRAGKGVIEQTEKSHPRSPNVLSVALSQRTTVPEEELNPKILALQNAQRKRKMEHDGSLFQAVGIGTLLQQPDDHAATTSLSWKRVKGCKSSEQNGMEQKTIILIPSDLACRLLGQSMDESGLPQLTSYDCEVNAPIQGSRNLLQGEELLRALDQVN
Hepatocyte nuclear factor 6 (Homo sapiens), sequence (Q9UBC0 whole entry, looked up): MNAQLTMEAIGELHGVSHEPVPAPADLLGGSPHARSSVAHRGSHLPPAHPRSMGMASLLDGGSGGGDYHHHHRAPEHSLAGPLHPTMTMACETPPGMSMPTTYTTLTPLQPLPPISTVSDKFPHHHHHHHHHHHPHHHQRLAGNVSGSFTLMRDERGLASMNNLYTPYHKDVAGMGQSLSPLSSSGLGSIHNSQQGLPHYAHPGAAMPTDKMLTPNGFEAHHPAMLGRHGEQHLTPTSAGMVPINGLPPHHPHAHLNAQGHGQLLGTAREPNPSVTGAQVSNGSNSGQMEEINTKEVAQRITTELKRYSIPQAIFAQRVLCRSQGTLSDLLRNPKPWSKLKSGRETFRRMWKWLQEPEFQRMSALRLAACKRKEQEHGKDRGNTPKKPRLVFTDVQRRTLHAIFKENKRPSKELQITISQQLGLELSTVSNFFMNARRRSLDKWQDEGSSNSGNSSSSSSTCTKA

O=C(O)C(F)(OC(F)(F)C(F)(OC(F)(F)C(F)(OC(F)(F)C(F)(F)C(F)(F)F)C(F)(F)F)C(F)(F)F)C(F)(F)F (configuration not stated)
inactive: [1] | [2] | [3] | [4] | [5] | [6] | [7] | [8] | [9] | [10] | [11] | [12] | [13] | [14] | [15] | [16] | [17] | [18]
active: [11] 83.3 µM

C=C(C)C(=O)OCC(F)(F)C(F)(F)C(F)(F)F
not listed: [4]
inactive: all other assays above

Nc1cc(Cl)c(N)c(Cl)c1
active: [11] 37 µM
not listed: [4] | [19]
inactive: all other assays above

OCCCC(F)(F)C(F)(F)C(F)(F)F
not listed: [4] | [11]
inactive: all other assays above

Cc1ccc(S(=O)(=O)NCl)cc1
not listed: [1] | [11] | [12] | [13] | [19]
inactive: all other assays above

Nc1ccc([N+](=O)[O-])cc1O
active: [6] 31 µM
not listed: [4] | [19]
inactive: all other assays above
